Bioassay records from PubChem.
Shown are actives, neighbours in structure and some others; about 10% of the full set was active somewhere.
3T3 cytotox – Cytotoxic Profiling in NIH 3T3 Cell Line of Diverse Libraries Using Quantitative High-Throughput Screening; NIH 3T3 viability, CellTiter-Glo ATP luminescence, 48-72 h; Potency, µM (series often up to 96.7 µM), usual class: inhibitors; 4.3% of 94,000 active; AID 1345082, 2018; further: nearly all actives have a fitted effect of over 55% in size
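Luminescent ATP readout (CellTiter-Glo, 10 min RT) after 48 or 72 hr compound exposure of NIH 3T3 cells seeded at 400 cells/well in 1536-well format; quantitative HTS.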
GPT2 inhibitor – Primary qHTS assay for inhibitors of Glutamate pyruvate transaminase 2 (GPT2); Alanine aminotransferase 2 (Homo sapiens), Q8TD30; Recombinant GPT2, coupled pyruvate oxidase/HRP Amplex Red fluorescence; Potency, µM (highest dose often 57.7 µM), actives largely listed as inhibitors; 0.25% of 100,000 active; AID 1671188, 2021; further: nearly all actives have a fitted effect of over 60% in size
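Fluorescence read-out: pyruvate from GPT2 turnover coupled to pyruvate oxidase, HRP and Amplex Red (0.2mM ThPP, 0.2U/mL PO and HRP, 50uM Amplex final). Substrates 250uM a-KG, 2mM L-alanine; enzyme 10ng/uL; 30 min RT.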
Luciferase inh – Firefly luciferase inhibition profiling of diverse chemical library using quantitative high-throughput screening | purified P. pyralis luciferase, luminescence, biochemical | Potency, µM (top dose mostly 115 µM), actives largely listed as inhibitors | 2.5% of 76,000 active; further: nearly all actives have a fitted effect of over 65% in size
Target sequence (P08659 whole entry, looked up): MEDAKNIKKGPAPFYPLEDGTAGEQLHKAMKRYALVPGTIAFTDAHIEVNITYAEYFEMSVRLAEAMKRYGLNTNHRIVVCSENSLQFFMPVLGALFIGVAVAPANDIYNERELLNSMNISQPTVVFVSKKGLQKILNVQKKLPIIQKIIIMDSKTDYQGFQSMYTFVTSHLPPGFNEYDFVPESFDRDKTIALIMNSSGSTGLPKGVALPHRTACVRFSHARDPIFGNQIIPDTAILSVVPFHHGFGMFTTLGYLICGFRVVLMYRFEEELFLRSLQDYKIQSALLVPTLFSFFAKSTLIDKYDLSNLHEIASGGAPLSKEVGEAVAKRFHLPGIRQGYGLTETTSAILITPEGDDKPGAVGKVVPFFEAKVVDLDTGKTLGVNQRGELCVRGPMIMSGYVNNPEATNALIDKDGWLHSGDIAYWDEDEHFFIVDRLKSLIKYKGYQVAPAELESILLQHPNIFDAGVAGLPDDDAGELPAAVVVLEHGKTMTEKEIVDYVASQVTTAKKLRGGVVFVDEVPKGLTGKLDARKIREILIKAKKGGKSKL
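Purified 10nM P. pyralis luciferase with 10uM D-luciferin and 10uM ATP in 50mM Tris acetate pH 7.5, 10mM Mg acetate, 0.01% Tween-20, 0.05% BSA. qHTS titration; luminescence read by CCD imager.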
HEK cytotox – Cytotoxic Profiling in HEK 293 Cell Line of Diverse Libraries Using Quantitative High-Throughput Screening. HEK 293 viability, ATP luminescence (CellTiter-Glo), 48-72 h. Potency, µM (titrated, usually from 115 µM), most hits filed as inhibitors. 6.6% of 94,000 active. AID 1345083, 2018; further: nearly all actives have a fitted effect of over 60% in size
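HEK 293 cells at 250 cells/well were exposed to compounds by pintool transfer for 48 or 72 hr at 37 degree Celsius, 5% CO2. Viability was read as ATP-coupled luminescence with CellTiter-Glo after 10 min at room temperature.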
NPR1 antag – Natriuretic polypeptide receptor (hNpr1) antagonism - Primary qHTS. HEK293 hNpr1 GloSensor cGMP, ANP-stimulated luminescence. Potency, µM (doses to about 46.3 µM), usual class: inhibitors. 1.6% of 76,000 active. AID 1347048, 2019; calls by dose curve; further: nearly all actives have a fitted effect of over 60% in size
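Compound pre-incubated 30 min at room temperature on GloSensor-loaded HEK293 cells stably carrying hNpr1 and the pGS-40F cGMP biosensor. Stimulation uses hNppA at 0.1 nM final; luminescence is taken at baseline and 20 min post-agonist.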
Large screens that a line does not name were inactive. Unless noted, the call rests on the fitted dose curve; in most records, active means well fitted curve in the direction sought with a large enough effect; inconclusive means small, poorly fitted or top-dose-only effect, or another doubt; inactive means no such curve, though single readings can be large; an effect the other way counts as inactive or inconclusive.

CC1CCN(CC2CCCCCN2C(=O)c2ccnn2C)CC1 (centres undefined)	none (no result: Luciferase inh, NPR1 antag)
COc1cccc(-c2ccc(CN3CCCC(NC(=O)Cc4cccc(Cl)c4)C3)cc2)c1 (centres undefined)	3T3 cytotox inconclusive, HEK cytotox inconclusive (no result: Luciferase inh, NPR1 antag)
COc1cccc(-c2cn3c(n2)N(C(=O)C2CCC2)CCC3)c1	Luciferase inh inconclusive, HEK cytotox inconclusive
Cc1cccc(N2CCN(C(=O)CCc3conc3-c3ccccc3)CC2)c1C	3T3 cytotox inconclusive, HEK cytotox 44.7µM
O=C1NC(=NC2CCCC2)C2(CCCN(Cc3ccsc3)C2)N1c1cccnc1 (centres undefined)	3T3 cytotox 28µM (no result: Luciferase inh, NPR1 antag)
COc1ccc(-c2onc(C)c2C(=O)NC2CCCc3ccccc32)cc1 (centres undefined)	3T3 cytotox inconclusive, Luciferase inh 28.2µM, HEK cytotox inconclusive
Cc1nc(-c2ccc(F)cc2)n(CC(=O)Nc2ccc(F)c(Cl)c2)c(=O)c1CCO	3T3 cytotox inconclusive, HEK cytotox 35.5µM
C[C@H]1[C@H](C)C[C@@H](C(=O)O)C2CC[C@]3(C)C(=CC[C@@H]4[C@@]5(C)CC[C@H](O)C(C)(C)[C@@H]5CC[C@]43C)[C@@H]21 (some centres undefined)	none (no result: 3T3 cytotox, Luciferase inh, HEK cytotox, NPR1 antag)
CCOC(=O)C1(Cc2cccc(C(F)(F)F)c2)CCN(Cc2cc(C(C)C)n[nH]2)CC1	3T3 cytotox inconclusive, GPT2 inhibitor inconclusive, HEK cytotox 25µM, NPR1 antag inconclusive
CC(C)C[C@@H]1N[C@H](C(=O)NCC2CC2)Cc2cn(Cc3ccccn3)c3cccc1c23	3T3 cytotox 40µM, HEK cytotox 45µM
CCCCCNC(=O)C1CCCN1Cc1ccc(-c2cccc(OC)c2)cc1 (centres undefined)	3T3 cytotox 39.8µM, HEK cytotox 22.4µM (no result: Luciferase inh, NPR1 antag)
COc1cccc(NC(=O)N2CCCC3(C2)Nc2cccnc2NC3=NC2CCCC2)c1 (centres undefined)	3T3 cytotox inconclusive, HEK cytotox inconclusive
COc1ccc(C(=O)N[C@@H]2CN(Cc3ccccc3)C[C@H]2CN(C)C)cn1	3T3 cytotox 31.6µM, HEK cytotox inconclusive (no result: Luciferase inh, NPR1 antag)
CN(Cc1cnccn1)C(=O)c1csc2nc(-c3cccc(C(F)(F)F)c3)cn12	3T3 cytotox inconclusive, Luciferase inh inconclusive, HEK cytotox inconclusive
Cc1cccc(CN2CCNc3cnc(OCc4cccnc4)cc3C2)c1	3T3 cytotox inconclusive, HEK cytotox 100µM, NPR1 antag inconclusive
Cc1cc(S(=O)(=O)N2CCC(n3cnnc3-c3ccccc3)CC2)ccc1F	none
CC(C)Cn1c(=O)c(C(=O)N2CCN(C(=O)c3ccccc3Cl)CC2)nc2cccnc21	none (no result: Luciferase inh, NPR1 antag)
O=C(NCCc1ccccc1)c1ccc2nc(-c3cccnc3)oc2c1	none (no result: Luciferase inh, NPR1 antag)
C[S+](=O)([O-])c1ccc(-c2nccc3c(=O)cc(-c4cccnc4)oc23)cc1	3T3 cytotox 25µM, GPT2 inhibitor inconclusive, HEK cytotox inconclusive
O=c1c2nc(N3CCC(c4ccccc4)CC3)ccc2ncn1Cc1ccccn1	Luciferase inh 63µM, HEK cytotox inconclusive
Cc1ccc(C)c(-c2cc3c(=O)n(CCNC(=O)c4cccc(F)c4)ccn3n2)c1	3T3 cytotox inconclusive, HEK cytotox inconclusive
CC(=O)NC1CCN(c2nccc(Nc3ccccc3Cl)n2)CC1	3T3 cytotox inconclusive, HEK cytotox inconclusive (no result: Luciferase inh, NPR1 antag)
CCOC(=O)C1CCCN(C(=O)c2ccc3oc(-c4ccnc(Cl)c4)nc3c2)C1 (centres undefined)	3T3 cytotox inconclusive, HEK cytotox inconclusive (no result: Luciferase inh, NPR1 antag)
COc1ccc(CCN2CCC(CN(C)Cc3nc(C(C)C)cs3)CC2)cc1	3T3 cytotox inconclusive, HEK cytotox 32µM
c1ccc(COc2ccccc2CN2CCC3(CCNCC3)C2)cc1	3T3 cytotox 22.4µM, HEK cytotox 28.2µM
O=C1[C@@H]2C[C@@H](CN2C2CCOCC2)Oc2ccccc2N1Cc1ccc(OC(F)(F)F)cc1	3T3 cytotox inconclusive, HEK cytotox inconclusive
O=c1n(-c2cccc(Cl)c2)nc2n1CCN(Cc1ccc(F)cc1)C2	3T3 cytotox inconclusive, Luciferase inh inconclusive, HEK cytotox inconclusive
CC(=O)N1CCc2ccc(C(=O)N3CCC(C)CC3)cc21	none
CN1CCC(Cn2ccc3c(N4CCOCC4)nc(-c4cccc(C(N)=O)c4)cc32)CC1	3T3 cytotox 100µM, HEK cytotox inconclusive
CC1=C[C@@H](CNC(=O)c2cnccn2)[C@H](C(C)C)C[C@H]1Cc1nnc(-c2ccccc2F)o1	3T3 cytotox inconclusive, HEK cytotox 35µM
COc1ccc2nc3n(c2c1)[C@@H](CNCC(C)(C)C)COC3	3T3 cytotox 32µM, HEK cytotox inconclusive
CN1CCC2(C1)CN(Cc1ccccc1)c1ccc(C(=O)NCCOc3ccccc3)cc12 (centres undefined)	3T3 cytotox inconclusive, HEK cytotox 32µM
O=C(C1CC1)N1CCc2nc(C3CC3)nc(-c3ccc(O)cc3)c2CC1	none (no result: Luciferase inh, NPR1 antag)
COc1ccc(NC(=O)[C@@H]2C[C@H](c3ccc(F)cc3)N(Cc3csc(C)n3)C2)c(C)c1	3T3 cytotox 70.8µM, HEK cytotox 89.1µM
Cc1nc2c(c(N3CCCC(COc4cccc(F)c4)C3)n1)CCNCC2 (centres undefined)	3T3 cytotox inconclusive, HEK cytotox 22µM
Cc1nn(-c2ccccc2)c2c1C(C(C)C)N(C1CCN(C(=O)c3ccc(Cl)nc3)C1)C2=O (centres undefined)	HEK cytotox inconclusive (no result: GPT2 inhibitor, Luciferase inh, NPR1 antag)
Cc1noc2c(NCCN(C)C)cc(-c3ccc(Cl)cc3)nc12	3T3 cytotox 25µM, HEK cytotox 45µM
O=C(NCC1CC1)C1CCCN(c2nccc(Nc3ccccc3F)n2)C1 (centres undefined)	3T3 cytotox inconclusive, HEK cytotox inconclusive (no result: Luciferase inh, NPR1 antag)
CN(CCc1ccccn1)[C@@H]1[C@H](O)[C@H](CO)O[C@@H]1CN(Cc1ccc(F)cc1)Cc1ccc(F)cc1	3T3 cytotox 50µM, HEK cytotox 35µM
O=C1NC(=NC2CCCC2)C2(CCCN(Cc3ccc(F)cc3)C2)N1c1cc(F)cc(F)c1 (centres undefined)	3T3 cytotox inconclusive, HEK cytotox inconclusive (no result: Luciferase inh, NPR1 antag)
COc1ccc2c(c1)OC[C@@H]1CN(CCC#N)C(=O)CCN(C(=O)C3CCCC3)[C@H]21	3T3 cytotox inconclusive (no result: GPT2 inhibitor, Luciferase inh, NPR1 antag)
COCC(=O)Nc1ccc(-c2noc([C@@H]3CCCN3Cc3cc4ccccc4o3)n2)cn1	3T3 cytotox inconclusive, HEK cytotox 71µM
CCc1ccccc1S(=O)(=O)N1C[C@@H](F)C[C@H]1C(=O)N1CCc2ccccc2C1	3T3 cytotox 31.6µM, HEK cytotox inconclusive
COc1cccc(-c2cccc(C(=O)N3CCN(C(=O)c4ccc(F)cc4)CC3)c2)c1	3T3 cytotox inconclusive, HEK cytotox 28µM (no result: Luciferase inh, NPR1 antag)
CN(C1CCCc2ccccc21)S(C)(=O)=O (centres undefined)	none
Cc1nn(-c2ccccc2)c2c1C(C(C)C)N(C1CCN(C(=O)c3ccc(F)cc3)C1)C2=O (centres undefined)	3T3 cytotox inconclusive, HEK cytotox 44.7µM (no result: GPT2 inhibitor, Luciferase inh, NPR1 antag)
Oc1cccc(-c2cc3c(cn2)NCCN(Cc2ccccc2)C3)c1	3T3 cytotox inconclusive, HEK cytotox inconclusive
